# Laboratory results reported in PubChem BioAssay AID2796 (The Scripps Research Institute Molecular Screening Center, 2010).
# Out of some 320,000 compounds screened, about 8,000 (2.5%) were called active. For the sample, actives were picked, then their nearest neighbours and some compounds at random. Unmarked numbers belong to inactive results. No stated cut-off is given here; in the data, active means activation above about 47%; inactive means the rest.
# Molecular target: Aryl hydrocarbon receptor (Homo sapiens) (UniProt P35869)
# Assay: AHR activators, primary screen, cell-based, luminescence, luciferase reporter, human (AID 2796);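 further: 0% = vehicle wells and 100% = reference agonist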
# Conditions: AHR-responsive luciferase reporter cells, at 5 µM, hits give high values
# Chain of Aryl hydrocarbon receptor (Homo sapiens) (P35869 whole entry, looked up): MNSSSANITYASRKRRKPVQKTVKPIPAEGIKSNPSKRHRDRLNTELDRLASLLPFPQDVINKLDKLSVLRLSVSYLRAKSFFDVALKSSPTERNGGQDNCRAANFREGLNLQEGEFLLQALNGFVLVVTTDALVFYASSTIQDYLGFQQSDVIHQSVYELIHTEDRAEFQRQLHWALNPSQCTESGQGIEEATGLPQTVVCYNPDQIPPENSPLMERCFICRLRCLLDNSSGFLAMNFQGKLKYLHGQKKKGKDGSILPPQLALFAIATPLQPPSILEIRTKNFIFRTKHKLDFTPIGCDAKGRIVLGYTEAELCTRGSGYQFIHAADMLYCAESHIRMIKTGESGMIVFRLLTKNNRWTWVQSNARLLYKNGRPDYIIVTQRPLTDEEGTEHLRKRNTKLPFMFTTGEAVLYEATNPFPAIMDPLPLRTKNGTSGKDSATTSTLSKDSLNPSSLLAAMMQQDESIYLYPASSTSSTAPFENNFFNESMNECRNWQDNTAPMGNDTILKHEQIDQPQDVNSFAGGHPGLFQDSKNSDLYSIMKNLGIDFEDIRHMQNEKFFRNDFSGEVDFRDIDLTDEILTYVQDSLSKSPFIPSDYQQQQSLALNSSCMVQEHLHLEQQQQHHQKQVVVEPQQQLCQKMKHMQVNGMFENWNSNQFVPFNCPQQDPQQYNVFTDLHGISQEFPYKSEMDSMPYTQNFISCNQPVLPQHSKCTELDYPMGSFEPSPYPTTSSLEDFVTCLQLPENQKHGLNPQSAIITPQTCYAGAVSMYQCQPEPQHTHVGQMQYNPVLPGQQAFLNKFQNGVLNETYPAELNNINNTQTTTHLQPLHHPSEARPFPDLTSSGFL
row,Compound,activation
1,CCCOc1ccc(Cc2c(Cl)nc(SC)nc2NC)cc1,2.63%
2,CCOC(=O)c1nc(C)n(-c2ccc(Cl)cc2Cl)n1,2.68%
3,CNC(=S)N1N=C(c2ccccc2)CC1c1ccc(Br)cc1 (stereo not drawn),1.39%
4,O=C(Nc1ccc2c(c1)OCCO2)C1CCCN(c2ncccn2)C1 (stereo not drawn),20.4%
5,CCOC(=O)c1cc2c(=O)[nH]c(C(Cl)(Cl)Cl)nc2o1,-0.93%
6,O=C1CCCCC1Sc1ccc(Cl)cc1[N+](=O)[O-] (stereo not drawn),14.3%
7,Cc1cccc(NC(=O)c2nnn(-c3cccc(C(F)(F)F)c3)c2N)c1,-4.69%
8,CC(C)CNC(=O)C(=O)Nc1ccc(N(C)C)cc1,48% (active)
9,CN(C)CCN(C(=O)C1CCCCC1)c1nc2cc3c(cc2s1)OCO3,4.17%
10,COc1ccc(C(=O)NCC(=O)N/N=C/c2ccc([N+](=O)[O-])s2)cc1OC,-1.7%
11,CCOC(=O)C1CCN(S(=O)(=O)c2ccc3c(c2)N(C)C(=O)CC(=O)N3C)CC1,-0.75%
12,O=C(c1ccc(=O)oc1)N1CCC(C(O)(c2ccccc2)c2ccccc2)CC1,0.25%
13,COc1ccc(NC(=O)c2cnc(NS(=O)(=O)c3ccccc3)nc2)cc1,-2.22%
14,COc1ccc(Oc2cn[nH]c2-c2ccc(OC)cc2O)cc1,6.87%
15,CC12CCC(C(=O)N3CCN(c4ncccn4)CC3)(c3nc4ccccc4nc31)C2(C)C (stereo not drawn),16.9%
16,COc1ccc(C(=O)Nc2ncc3c(n2)-c2ccccc2CC3)cc1,103% (active)
17,CC(NC(=O)COC(=O)c1ccc(Cl)cc1O)c1ccc(F)cc1 (stereo not drawn),3.35%
18,O=C(Nc1cccc2c1N(C(=O)c1ccco1)CCC2)c1ccco1,2.88%
19,O=C(NCc1cccnc1)c1ccc(CS(=O)(=O)c2ccc(Br)cc2)o1,77.4% (active)
20,O=S(=O)(NCCSc1ccccn1)c1ccc(Cl)cc1,0.03%
21,COc1cc(NC(=O)c2cccs2)ccc1NC(=O)c1ccccc1Cl,-11.1%
22,O=C(Nc1cccc(NC(=O)c2cccc(F)c2)c1)c1ccccc1,26.6%
23,CCOc1ccc(NS(=O)(=O)c2ccc(Cl)c(C(=O)N(C)Cc3cccnc3)c2)cc1,-0.23%
24,Cn1c(=O)c(C(=O)Nc2ncccn2)c(O)c2ccccc21,66.7% (active)

row,Compound,activation
1,COc1ccc(OC)c(-n2cc3c(=O)n(C)c(=O)n(C)c3c2)c1,64.9% (active)
2,Cc1[nH]c2ccccc2c1/C=N/NC(=O)CNC(=O)c1ccc2c(c1)OCO2,18.3%
3,COC(=O)[C@]1(C)N[C@H](CN(C)C(=O)c2ccc(C(C)(C)C)cc2)[C@@H]2C(=O)N(C)C(=O)[C@@H]21,0.09%
4,COC(=O)c1[nH]c2ccc(Br)cc2c1NC(=O)Oc1ccccc1,48.5% (active)
5,O=C(CCCOc1ccccc1)NCc1ccco1,1.62%
6,OCCCNc1nc(-c2ccccc2)c2cc(Cl)ccc2n1,3.68%
7,COc1ccc2sc(-c3ccc(N(C)C)cc3)c(-c3ccc4cc[nH]c4c3)c2c1,22.1%
8,CCCCCCC(=O)Nc1nc(C)c(-c2csc(Nc3cc(Cl)ccc3OC)n2)s1,40.2%
9,COc1ccc(CN2CCN(Cc3cn(C)nc3-c3ccccc3)CC2CCO)c(C)c1C (stereo not drawn),2.04%
10,Cc1ccc(SCC2=NNC(=O)C2)cc1,-1.28%
11,C=CCCC(=O)Nc1nc(C)c(-c2csc(Nc3ccc(Cl)cc3)n2)s1,56.6% (active)
12,C=CCSc1nsc(NC(=O)Nc2cccc(C(C)=O)c2)n1,41.3%
13,CC(=O)N[C@H]1[C@H]([C@H](O)[C@H](O)CO)OC(C(=O)O)=C[C@@H]1O,0.57%
14,COc1ccc(NC(=O)C2COc3ccccc3O2)cc1 (stereo not drawn),1.18%
15,COc1ccc(-c2ccc3nnc(SCC(=O)Nc4ccc(NC(C)=O)cc4)n3n2)cc1,3.13%
16,CCSc1nnc(-c2cc3c(s2)-c2ccccc2CC3)o1,62.1% (active)
17,C/C=C/C(=O)OCC(=O)Nc1ccc(F)cc1Cl,0.16%
18,Cc1cccc(N(C)C(=O)c2cc3c(=O)[nH]c4ccc(C)cc4c3s2)c1,39%
19,Cc1cc(=O)n2[nH]c(-c3sccc3-n3c(C)ccc3C)cc2n1,10%
20,CCOC(=O)c1[nH]c2ccc(OC)cc2c1NC(=O)CCN1CCN(Cc2ccccc2)CC1,4.33%
21,Cc1ccc(O)c(CCc2ccccc2)n1,21.5%
22,CN1CCN(C(=O)c2cnn(-c3ccccc3)c2NC(=O)c2ccc([N+](=O)[O-])cc2)CC1,4.36%
23,CCOc1ccc(OCC)c(NC(=O)CN(C)S(=O)(=O)c2cccc3nsnc23)c1,53.7% (active)
24,Cc1ccc(C(=O)OCC(=O)N2CC(C)CC(C)C2)cc1S(=O)(=O)N1CCCCC1 (stereo not drawn),0.38%
